Results on 38 compounds are retold here after PubChem BioAssay (NCI).

About 83,000 compounds went through this panel and 20% of them were active in at least one assay; those are over-represented in the sample as a whole.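 In brief: 96-well plates, 48 h treatment, single concentration, percent growth endpoint.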 Unmarked numbers belong to inactive results. Active and inactive are the calls of the source. How the source made its calls: active means growth percent below 10; inactive means the rest.

The experiment deals with NCI-H460 lung. As to the kind of experiment: NCI-60 one-dose screen, 48 h (100 = growth as untreated, 0 = no growth, -100 = all killed). Particulars: 10 µM unless noted.
For the compound `O=C(c1cccc(C(=O)c2ccc3c4c(cccc24)C(=O)N(c2ccccc2)C3=O)c1)c1ccc2c3c(cccc13)C(=O)N(c1ccccc1)C2=O`, the growth is 104%.
For the compound `Cc1ccc[n+](CCC(N)=O)c1`, the growth is 91.4%.
Regarding `Cc1ccc2nc(N)nnc2c1`, the growth was 112%.
Under `CCOc1ccncc1[N+](=O)[O-]` stands 108%.
The same measure for `Oc1cc(O)c2c(c1)O[C@H](c1ccc(O)c(O)c1)[C@@H](O)C2`: 113%.
The same measure for `Cn1c(=O)c2nc3c(=O)n(C)c(=O)n(C)c3nc2n(C)c1=O`: 102%; for `C=CCOc1ccc(Cl)cc1Cl`: 110%.
In the case of `CCOC(=O)/C(O)=C(\C=N\C(=S)Nc1ccc(Cl)c(Cl)c1)C(=O)OCC`, the growth was 106%.
For the compound `CCOc1ccc(NC(=S)N2CCC(CCCC3CCN(C(=S)Nc4ccc(OCC)cc4)CC3)CC2)cc1`, the growth is 91.5%.
On to `Clc1ccc(C(SCc2ccccc2)SCc2ccccc2)cc1`, for which the growth was 98.3%.
As for `CC(=O)C1C(=O)C(=O)N(c2ccc(Cl)c(Cl)c2)C1=O` (stereo not drawn), the growth was 109%.
Under `Cc1cc(Cl)cc(Cc2cc(Cl)cc(C)c2O)c1O` stands 6.76% (active); under `c1ccc(Oc2c3ccccc3nc3ccccc23)cc1`, 3.68% (active).
Take `O=[N+]([O-])c1ccc2[nH]c(=S)n(/C=C(/c3ccc(Cl)cc3Cl)S(=O)(=O)Cc3ccc(Cl)cc3Cl)c2c1`: the growth is 108%.
`N#C/C(=C\c1ccc(C#N)cc1)C(=O)c1ccccc1`: the growth was 116%.
For the compound `COc1cc(OC)c(NC(=O)C(Sc2nc(C)cc(C)c2C#N)c2ccccc2)cc1Cl` (stereo not drawn), the growth was 110%.
Under `O=c1nc(Nc2cccc(Cl)c2)oc2cc(Cl)oc(=O)c12` stands 98.8%; under `C/C(O)=C(/C=N\C(=S)Nc1ccc(S(=O)(=O)Nc2nccs2)cc1)C(=O)Nc1ccccc1C`, 102%.
On to `CC(O)C(F)(F)C(F)(F)C(F)(F)F` (stereo not drawn), for which the growth was 110%.
Consider `CCOP(=O)(NC(c1ccccc1)c1ccccc1)OCC`, for which the growth was 107%.
Take `CC(=O)OCC1OC(n2cnc3c(=S)nc(N)[nH]c32)C(OC(C)=O)C1OC(C)=O` (stereo not drawn): the growth was 67.2%.
As for `CCCCn1cnc2c(=O)[nH]cnc21`, the growth was 119%.
The same measure for `O=C(NCc1ccccc1)/C(=C/c1ccccc1)NC(=O)c1ccccc1`: 103%; for `O=CNCCc1ccccc1`: 111%; for `COC1OC(C(COC(C)=O)OC(C)=O)C(OC(C)=O)C(OC(C)=O)C1OC(C)=O` (stereo not drawn): 112%.
As to `O=S(Cc1ccccc1)/C(=C/NC(=S)Nc1cc(Cl)ccc1Cl)c1ccccc1` (stereo not drawn), the growth is 107%.
Under `Cc1c(Cl)cccc1N=C=S` stands 101%; under `CC(=O)C1C(=O)C(=O)N(c2cccc([N+](=O)[O-])c2)C1=O` (stereo not drawn), 105%; under `CCOc1ccc2c(c1)c(C)cc(C)[n+]2CC`, 109%.
As to `S=CN1CCCCC1`, the growth is 109%.
On to `Cc1nc(C)c(C(=O)O)cc1C(=O)O`, for which the growth is 112%.
Take `Cc1cc(CC(=O)NCCO)n(CCO)c(=O)c1`: the growth is 103%.
The same measure for `NC(CSSCC(N)C(=O)O)C(=O)O` (stereo not drawn): 42.5%; for `C/C(O)=C(/C=N/C(=S)Nc1ccccc1)C(=O)Nc1ccccc1C`: 106%; for `CC(C)(C)[Si](C)(C)OCC1OC(n2cnc3c(N)ncnc32)CC1OS(C)(=O)=O` (stereo not drawn): 105%.
Consider `NNC(=O)N/N=C1\C(=O)N(c2nccs2)C(=O)C(=O)C1c1nc2ccccc2s1` (stereo not drawn), for which the growth was 101%.
For `C(=C\c1ccncc1)/c1ccncc1`, the growth is 107%.
In the case of `CC(=O)NCNC(C)=O`, the growth was 113%.
